Data taken from PubChem BioAssay.
The source made the active and inactive calls.

Experiments:
[1] = optical density shifts of acrAB sulA E. coli – strain DRC41, OD650, 48 h, E. coli filamentation inducer project, primary screen (AID 1152); conditions: higher = more signal, called active from +8 up or from −8 down;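 note: E. coli MC1000 strain DRC41 lacking acrAB efflux pump and sulA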
[2] = probe aLefty1 binding on compound microarray – biochemical, small-molecule microarray, 635/667 nm fluorescence, primary screen (AID 1153); conditions: higher = more signal;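 note: score merges spot fluorescence with signal-to-noise ratio from the scanned slide images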
[3] = plasmodial surface anion channel blockers, osmotic lysis – cell-based, P. falciparum Indochina, OD700, 1 h, primary screen (AID 1154); conditions: P. falciparum Indochina infected RBC osmotic lysis, higher = more signal, called active from +8 up or from −8 down
[4] = plasmodial surface anion channel blockers, osmotic lysis – cell-based, P. falciparum Indochina, OD700, 2 h, primary screen (AID 1155);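 note: lysis reports solute entry through the parasite surface anion channel PSAC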; conditions: P. falciparum Indochina infected erythrocytes, higher = more signal, called active from +8 up or from −8 down
[5] = changes in parasitized red cell lysis, either direction – P. falciparum Indochina, OD700, 3 h, PSAC antagonist project, primary screen (AID 1156); conditions: P. falciparum-infected erythrocytes, osmotic lysis, higher = more signal, called active from +8 up or from −8 down
[6] = plasmodial surface anion channel blockers, osmotic lysis – cell-based, P. falciparum Indochina, OD700, 18 h, primary screen (AID 1157); conditions: P. falciparum Indochina infected erythrocytes, osmotic lysis OD700, 18 h; higher = more signal, called active from +8 up or from −8 down
[7] = S6 kinase pathway phospho-S6 level changes – cell-based, A549, cytoblot, luminescence, serum-stimulated, primary screen (AID 1158); conditions: 5 h, higher = more signal;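 note: serum-stimulated A549 lung adenocarcinoma cells; signal is phosphorylated S6 detected by cytoblot immunostaining with HRP secondary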
[8] = target: NADPH oxidase 2 (Homo sapiens) (UniProt P04839); assay: compounds shifting NOX2 Amplex Red fluorescence – cell-based, HEK293-NOX2, PMA-stimulated, NOX inhibitor project, primary screen (AID 1159); conditions: 45 min, higher = more signal, called active from +8 up or from −8 down; note: test concentration not given here
[9] = target: NADPH oxidase 4 (Homo sapiens) (UniProt Q9NPH5); assay: compounds shifting NOX4 Amplex Red fluorescence – cell-based, HEK293-NOX4, tetracycline-induced, NOX inhibitor project, primary screen (AID 1160); conditions: HEK293-NOX4, Amplex Red H2O2 fluorescence, 45 min; higher = more signal, called active from +8 up or from −8 down
[10] = target: NADPH oxidase 5 (Homo sapiens) (UniProt Q96PH1); assay: compounds shifting NOX5 Amplex Red fluorescence – cell-based, HEK293-NOX5, NOX inhibitor project, primary screen (AID 1161); conditions: HEK293-NOX5, ionomycin, 45 min, higher = more signal
[11] = compound effects on lung adenocarcinoma cell viability – A549, calcein-AM fluorescence, 48 h, basal, profiling panel (AID 1162); conditions: higher = more signal; note: test concentration not given here
[12] = compound effects on differentiated 3T3-L1 adipocyte viability – cell-based, 3T3-L1 adipocytes, calcein-AM fluorescence, 48 h, basal, profiling panel (AID 1163); conditions: 3T3-L1 adipocytes viability, higher = more signal; note: test concentration not given here
[13] = compound effects on hepatocellular carcinoma cell viability – HepG2, calcein-AM fluorescence, 48 h, basal, profiling panel (AID 1164); conditions: higher = more signal; note: test concentration not given here
[14] = compound effects on multiple myeloma cell viability – MM1S, calcein-AM fluorescence, 48 h, basal, profiling panel (AID 1165); conditions: higher = more signal; note: test concentration not given here
[15] = calcein-AM signal in unstimulated myeloma cells – cell-based, calcein-AM fluorescence, 48 h, PK04 Diversity Set, profiling panel (AID 1166); conditions: RPMI8226 myeloma viability, higher = more signal;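 note: cells grown under basal conditions without added stimulus; test concentration not given here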
[16] = JC-1 mitochondrial signal, unstimulated HepG2 cells – cell-based, JC-1 fluorescence, 24 h, 100 nL compound, profiling panel (AID 1167); conditions: HepG2 mitochondrial potential, higher = more signal; note: test concentration not given here
[17] = JC-1 mitochondrial signal, unstimulated adipocytes – cell-based, JC-1 fluorescence, 3T3-L1 adipocytes, 24 h, 100 nL compound, profiling panel (AID 1168); conditions: JC-1 mitochondrial fluorescence, higher = more signal, called active from +8 up or from −8 down; note: test concentration not given here
[18] = JC-1 mitochondrial signal, unstimulated myeloma cells – cell-based, JC-1 fluorescence, RPMI8226, 24 h, 100 nL compound, profiling panel (AID 1169); conditions: JC-1 mitochondrial potential fluorescence, higher = more signal; note: test concentration not given here
[19] = JC-1 mitochondrial signal, unstimulated MM1S myeloma – cell-based, JC-1 fluorescence, 24 h, 100 nL compound, profiling panel (AID 1170); conditions: MM1S mitochondrial potential, higher = more signal; note: test concentration not given here
[20] = resazurin metabolic signal in A549 cells – cell-based, resazurin fluorescence, 24 h, PK04 Diversity Set, profiling panel (AID 1171); conditions: A549 viability, higher = more signal, called active from +8 up or from −8 down; note: test concentration not given here

NADPH oxidase 4 (Homo sapiens), sequence (Q9NPH5 whole entry, looked up): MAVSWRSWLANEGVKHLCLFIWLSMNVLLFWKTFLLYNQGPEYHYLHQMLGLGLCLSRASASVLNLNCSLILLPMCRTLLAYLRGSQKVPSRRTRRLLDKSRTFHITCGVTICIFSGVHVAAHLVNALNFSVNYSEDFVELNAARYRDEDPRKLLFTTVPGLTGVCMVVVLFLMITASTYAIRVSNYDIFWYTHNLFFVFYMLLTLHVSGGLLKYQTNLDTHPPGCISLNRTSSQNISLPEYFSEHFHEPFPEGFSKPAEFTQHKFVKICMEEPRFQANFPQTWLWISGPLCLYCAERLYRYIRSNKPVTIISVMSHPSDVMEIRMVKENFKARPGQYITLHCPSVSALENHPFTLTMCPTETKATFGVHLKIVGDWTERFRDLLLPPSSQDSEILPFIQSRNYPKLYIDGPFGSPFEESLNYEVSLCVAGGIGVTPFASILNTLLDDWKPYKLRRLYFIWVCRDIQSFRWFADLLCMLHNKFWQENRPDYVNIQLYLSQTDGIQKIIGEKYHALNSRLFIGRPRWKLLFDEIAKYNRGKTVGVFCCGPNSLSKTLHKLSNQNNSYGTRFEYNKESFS
NADPH oxidase 2 (Homo sapiens), sequence (P04839 whole entry, looked up): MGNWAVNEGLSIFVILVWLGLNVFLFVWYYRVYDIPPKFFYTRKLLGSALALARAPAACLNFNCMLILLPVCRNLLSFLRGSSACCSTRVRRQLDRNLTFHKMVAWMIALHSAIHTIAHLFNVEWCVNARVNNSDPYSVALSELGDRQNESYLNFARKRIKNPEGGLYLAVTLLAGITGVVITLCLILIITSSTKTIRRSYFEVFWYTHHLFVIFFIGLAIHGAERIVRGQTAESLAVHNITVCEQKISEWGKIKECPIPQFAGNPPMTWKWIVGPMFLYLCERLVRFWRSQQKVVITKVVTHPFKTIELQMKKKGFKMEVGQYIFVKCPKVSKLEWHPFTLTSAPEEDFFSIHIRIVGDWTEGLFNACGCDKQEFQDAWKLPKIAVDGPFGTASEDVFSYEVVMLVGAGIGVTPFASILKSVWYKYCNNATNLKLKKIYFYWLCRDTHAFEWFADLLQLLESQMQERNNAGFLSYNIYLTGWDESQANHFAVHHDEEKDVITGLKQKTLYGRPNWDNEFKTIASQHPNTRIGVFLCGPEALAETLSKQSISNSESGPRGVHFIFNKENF
NADPH oxidase 5 (Homo sapiens), sequence (Q96PH1 whole entry, looked up): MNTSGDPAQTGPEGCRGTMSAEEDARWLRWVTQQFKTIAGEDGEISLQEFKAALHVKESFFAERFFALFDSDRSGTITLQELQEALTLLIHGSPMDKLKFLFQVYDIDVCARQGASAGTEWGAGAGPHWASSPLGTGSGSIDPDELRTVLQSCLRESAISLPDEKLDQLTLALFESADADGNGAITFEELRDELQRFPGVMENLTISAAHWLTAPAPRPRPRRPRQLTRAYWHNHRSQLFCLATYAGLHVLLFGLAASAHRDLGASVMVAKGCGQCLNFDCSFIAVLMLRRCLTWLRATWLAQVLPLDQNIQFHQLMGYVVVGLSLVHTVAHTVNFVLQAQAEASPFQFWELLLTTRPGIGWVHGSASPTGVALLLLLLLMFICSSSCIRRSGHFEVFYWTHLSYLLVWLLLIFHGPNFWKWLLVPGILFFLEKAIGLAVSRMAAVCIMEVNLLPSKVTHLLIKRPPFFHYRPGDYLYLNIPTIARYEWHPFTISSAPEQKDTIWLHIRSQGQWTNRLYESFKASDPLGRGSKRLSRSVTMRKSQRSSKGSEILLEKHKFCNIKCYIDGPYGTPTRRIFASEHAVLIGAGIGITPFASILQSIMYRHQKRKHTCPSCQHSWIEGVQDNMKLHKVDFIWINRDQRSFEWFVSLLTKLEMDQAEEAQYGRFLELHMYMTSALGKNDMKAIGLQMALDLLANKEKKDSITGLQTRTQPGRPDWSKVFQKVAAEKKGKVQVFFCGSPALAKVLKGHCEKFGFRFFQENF

Compound	z-score [1]	composite z-score [2]	z-score [3]	z-score [4]	z-score [5]	z-score [6]	z-score [7]	z-score [8]	z-score [9]	z-score [10]	z-score [11]	z-score [12]	z-score [13]	z-score [14]	z-score [15]	z-score [16]	z-score [17]	z-score [18]	z-score [19]	z-score [20]
CCCC[C@H]1OB(O)C[C@H]2C1=C(C)C[C@H]1C(=O)N(C)C(=O)[C@H]12	-0.908 (inactive)	-0.147	0.39 (inactive)	-0.123 (inactive)	-0.974 (inactive)	0.0834 (inactive)	0.292	-0.76 (inactive)	0.332 (inactive)	-0.235	-0.203	-0.623	-1.02	-2.27	-0.848	-1.79	-0.467 (inactive)	0.391	0.203	-0.794 (inactive)
CCCNC(=O)OC[C@H]1O[C@H](CCON=C[C@@H](OC)[C@H](C)C=CCC(=O)OC)C=C[C@@H]1Oc1ccc(OC)cc1	-0.042 (inactive)	0.0889	4.4 (inactive)	0.143 (inactive)	-0.0652 (inactive)	0.368 (inactive)	0.0604	-1.56 (inactive)	0.00725 (inactive)	-2.76	0.0666	0.764	0.97	-0.902	0.122	-0.12	-0.277 (inactive)	0.0719	-0.118	1.2 (inactive)
CCOC(=O)[C@H](Cc1ccccc1)NC(=O)CCC1CC(OC(=O)NCc2ccc3c(c2)OCO3)CC2(CCCC(COC(=O)NCc3cccc(C(F)(F)F)c3)O2)O1 (stereo not given in full)	-0.667 (inactive)	0.138	-0.272 (inactive)	-1.05 (inactive)	-0.106 (inactive)	-1.37 (inactive)	2.74	-0.661 (inactive)	-1.35 (inactive)	-0.999	0.46	1.24	-0.526	0.706	-2.18	2.06	-0.56 (inactive)	0.918	-0.622	-0.0224 (inactive)
C#CCCCON=C1C[C@@H](O)[C@@H](O)[C@@H]2[C@@H]3C(=O)N(CCC(=O)OCC)C(=O)[C@@H]3CC[C@@H]12	0.425 (inactive)	0.309	16.5 (active)	1.47 (inactive)	0.146 (inactive)	0.404 (inactive)	0.194	-9.69 (active)	0.556 (inactive)	0.618	-0.284	-0.533	-0.675	0.17	-0.608	-1.18	-1.66 (inactive)	0.213	-0.123	-0.0981 (inactive)
COCCCNC(=O)[C@]1(Cc2ccccc2)N=C(c2ccc(OCCCO)cc2)O[C@@H]1c1ccccc1	-1.43 (inactive)	0.301	26.9 (active)	18.6 (active)	0.972 (inactive)	2.34 (inactive)	-0.612	-1.04 (inactive)	0.654 (inactive)	1.1	-0.2	0.346	0.0484	-2.27	-0.701	-0.175	0.492 (inactive)	-0.286	-0.498	2.67 (inactive)
C=C(/C(=C/C[C@H](OC(=O)c1ccncc1)c1ccc(OCCO)cc1)c1cnc2ccccc2c1)C(C)C	-0.592 (inactive)	0.188	18.5 (active)	3.04 (inactive)	1.11 (inactive)	0.724 (inactive)	-0.288	-0.513 (inactive)	-0.346 (inactive)	-0.699	1.31	-0.122	0.0253	-2.75	-0.294	0.92	-0.69 (inactive)	-0.815	-0.0967	0.58 (inactive)
C/C=C\[C@@H](NCc1ccccc1Br)[C@@H](O)Cc1ccccc1	-1.43 (inactive)	0.0927	-0.222 (inactive)	-1.35 (inactive)	0.0141 (inactive)	-2.52 (inactive)	0.365	-0.239 (inactive)	-1.49 (inactive)	-2.69	-1.17	1.43	-1.44	-1.53	-3.29	-1.34	0.0182 (inactive)	-0.926	-0.0951	-0.29 (inactive)
CCN1C(=O)[C@H]2[C@H]3[C@H](O)[C@H](O)CC(=NOCc4ccccc4)[C@@H]3CC[C@H]2C1=O	0.401 (inactive)	0.0224	0.425 (inactive)	-1.09 (inactive)	-0.0231 (inactive)	-2.2 (inactive)	2.27	-0.521 (inactive)	-0.0627 (inactive)	0.388	0.391	0.817	1.43	0.565	-0.714	0.402	0.752 (inactive)	-0.0637	-0.758	-0.725 (inactive)
CO[C@@H]1COC(=O)[C@H](C)NC(=O)[C@@H](C)COC(=O)CCC[C@H]1C	0.298 (inactive)	0.0291	5.14 (inactive)	0.891 (inactive)	1.45 (inactive)	0.516 (inactive)	-0.276	-0.869 (inactive)	0.0705 (inactive)	-1.15	-0.0857	-0.459	-0.735	-0.3	-1.38	-0.85	-0.788 (inactive)	0.706	-0.626	-0.0213 (inactive)
